Data reported in PubChem BioAssay AID1159580 (chemical genetic matrix, 2015).
“And” between values parts separate entries of the source, which are not always exact repeats. Equal values may be shown once. About 2,000 (36%) of roughly 5,500 compounds were called active. Roughly 18% stayed inconclusive and do not appear here. Rule as the data show it: active = normalized growth mostly below about 0.91 (no sharp cut-off); inconclusive = no clear call, values can overlap the other calls; inactive = mostly above about 0.92. This is one part of the list.

Assay: chemical genetic growth profiling, strain panel (AID 1159580);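 also: tested at 20 µM; growth read once vehicle control cultures reached saturation at 30 °C; 1 = growth at the plate median or of vehicle wells; lower values mean less growth of the strain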
Conditions: growth OD

Measured: normalized growth

NC(N)=NCCCCN=C(N)N
inactive: S. cerevisiae deletion strains, locus YKL009W, strain mrt4, stronger effect = lower value 1 | S. cerevisiae deletion strains, locus YKL068W, stronger effect = lower value 0.988 | S. cerevisiae deletion strains, locus YKL085W, strain MDH1 (second series), stronger effect = lower value 1.03 | S. cerevisiae deletion strains, locus YKL085W, strain MDH1, stronger effect = lower value 1.03 | S. cerevisiae deletion strains, locus YKL160W, strain elf1, stronger effect = lower value 1.02 | S. cerevisiae deletion strains, locus YKL190W, strain CNB1, stronger effect = lower value 0.985 | S. cerevisiae deletion strains, locus YKR001C, strain vps1, stronger effect = lower value 1.01 | S. cerevisiae deletion strains, locus YKR026C, strain gcn3, stronger effect = lower value 0.995 | S. cerevisiae deletion strains, locus YKR091W, strain srl3, stronger effect = lower value 1 | S. cerevisiae deletion strains, locus YLL001W, strain dnm1, stronger effect = lower value 1.01 | S. cerevisiae deletion strains, locus YLL026W, stronger effect = lower value 1.01 | S. cerevisiae deletion strains, locus YLL041C, strain sdh2, stronger effect = lower value 0.986 | S. cerevisiae deletion strains, locus YLR027C, strain aat2, stronger effect = lower value 1 | S. cerevisiae deletion strains, locus YLR039C, strain RIC1, stronger effect = lower value 0.99 | S. cerevisiae deletion strains, locus YLR058C, strain SHM2, stronger effect = lower value 0.972 | S. cerevisiae deletion strains, locus YLR102C, strain apc9, stronger effect = lower value 0.993 | S. cerevisiae deletion strains, locus YLR113W, strain HOG1, stronger effect = lower value 0.97 | S. cerevisiae deletion strains, locus YLR221C, strain rsa3, stronger effect = lower value 1.04 | S. cerevisiae deletion strains, locus YLR258W, strain gsy2, stronger effect = lower value 1.01 | S. cerevisiae deletion strains, locus YLR262C, strain YPT6 (second series), stronger effect = lower value 1.02 | S. cerevisiae deletion strains, locus YLR262C, strain YPT6, stronger effect = lower value 0.963 | S. cerevisiae deletion strains, locus YLR268W, strain sec22, stronger effect = lower value 0.978 | S. cerevisiae deletion strains, locus YLR320W, strain mms22, stronger effect = lower value 1.05 | S. cerevisiae deletion strains, locus YLR330W, strain CHS5, stronger effect = lower value 0.993 | S. cerevisiae deletion strains, locus YLR342W, strain FKS1 (second series), stronger effect = lower value 1.03 | S. cerevisiae deletion strains, locus YLR342W, strain FKS1, stronger effect = lower value 0.993 | S. cerevisiae deletion strains, locus YLR357W, strain rsc2, stronger effect = lower value 0.998 | S. cerevisiae deletion strains, locus YLR370C, strain arc18, stronger effect = lower value 0.991 | S. cerevisiae deletion strains, locus YLR371W, strain rom2, stronger effect = lower value 0.95 | S. cerevisiae deletion strains, locus YLR384C, strain iki3, stronger effect = lower value 0.997 | S. cerevisiae deletion strains, locus YLR418C, strain cdc73, stronger effect = lower value 0.971 | S. cerevisiae deletion strains, locus YML016C, strain PPZ1, stronger effect = lower value 0.992 | S. cerevisiae deletion strains, locus YML032C, strain rad52, stronger effect = lower value 1.01 | S. cerevisiae deletion strains, locus YML120C, strain ndi1, stronger effect = lower value 0.998 | S. cerevisiae deletion strains, locus YML124C, strain tub3, stronger effect = lower value 0.997 | S. cerevisiae deletion strains, locus YMR058W, strain fet3, stronger effect = lower value 0.998 | S. cerevisiae deletion strains, locus YMR078C, strain ctf18, stronger effect = lower value 0.992 | S. cerevisiae deletion strains, locus YMR125W, strain sto1, stronger effect = lower value 0.963 | S. cerevisiae deletion strains, locus YMR129W, stronger effect = lower value 1 | S. cerevisiae deletion strains, locus YMR205C, strain PFK2, stronger effect = lower value 1.03 | S. cerevisiae deletion strains, locus YMR223W, strain ubp8, stronger effect = lower value 1.01 | S. cerevisiae deletion strains, locus YMR231W, strain pep5, stronger effect = lower value 0.993 | S. cerevisiae deletion strains, locus YMR263W, strain SAP30, stronger effect = lower value 0.953 and 0.994 | S. cerevisiae deletion strains, locus YMR307W, strain GAS1, stronger effect = lower value 1.06 and 0.991 | S. cerevisiae deletion strains, locus YNL067W, strain RPL9B, stronger effect = lower value 0.972 | S. cerevisiae deletion strains, locus YNL071W, strain lat1, stronger effect = lower value 0.991 | S. cerevisiae deletion strains, locus YNL128W, strain TEP1, stronger effect = lower value 0.92 and 0.999 | S. cerevisiae deletion strains, locus YNL153C, strain GIM3, stronger effect = lower value 0.978 | S. cerevisiae deletion strains, locus YNL175C, strain NOP13, stronger effect = lower value 1.01 | S. cerevisiae deletion strains, locus YNL183C, strain NPR1, stronger effect = lower value 0.92 | S. cerevisiae deletion strains, locus YNL197C, strain WHI3, stronger effect = lower value 1.02 | S. cerevisiae deletion strains, locus YNL209W, strain ssb2, stronger effect = lower value 1.01 | S. cerevisiae deletion strains, locus YNL224C, strain SQS1, stronger effect = lower value 1.01 | S. cerevisiae deletion strains, locus YNL233W, strain BNI4, stronger effect = lower value 0.979 | S. cerevisiae deletion strains, locus YNL248C, strain rpa49, stronger effect = lower value 0.967 | S. cerevisiae deletion strains, locus YNL250W, strain rad50, stronger effect = lower value 0.98 | S. cerevisiae deletion strains, locus YNL271C, strain bni1, stronger effect = lower value 0.994 | S. cerevisiae deletion strains, locus YNL298W, strain CLA4, stronger effect = lower value 0.994 | S. cerevisiae deletion strains, locus YNL307C, strain MCK1, stronger effect = lower value 1.01 | S. cerevisiae deletion strains, locus YNL322C, strain KRE1 (second series), stronger effect = lower value 1 | S. cerevisiae deletion strains, locus YNL322C, strain KRE1, stronger effect = lower value 0.977 | S. cerevisiae deletion strains, locus YNR049C, strain mso1, stronger effect = lower value 0.997 | S. cerevisiae deletion strains, locus YNR052C, strain pop2, stronger effect = lower value 0.997 | S. cerevisiae deletion strains, locus YOL006C, strain TOP1, stronger effect = lower value 0.957 | S. cerevisiae deletion strains, locus YOL012C, strain htz1 0.788 | S. cerevisiae deletion strains, locus YOL147C, strain pex11, stronger effect = lower value 0.993 | S. cerevisiae deletion strains, locus YOR001W, strain rrp6, stronger effect = lower value 0.97 | S. cerevisiae deletion strains, locus YOR061W, strain CKA2, stronger effect = lower value 0.955 | S. cerevisiae deletion strains, locus YOR069W, strain VPS5, stronger effect = lower value 0.999 | S. cerevisiae deletion strains, locus YOR070C, strain gyp1, stronger effect = lower value 1.02 | S. cerevisiae deletion strains, locus YOR080W, strain dia2, stronger effect = lower value 1.01 | S. cerevisiae deletion strains, locus YOR083W, strain WHI5 (second series), stronger effect = lower value 0.988 | S. cerevisiae deletion strains, locus YOR083W, strain WHI5, stronger effect = lower value 1.04 | S. cerevisiae deletion strains, locus YOR106W, strain vam3, stronger effect = lower value 1.03 | S. cerevisiae deletion strains, locus YOR136W, strain idh2, stronger effect = lower value 0.997 | S. cerevisiae deletion strains, locus YOR144C, strain elg1, stronger effect = lower value 0.999 | S. cerevisiae deletion strains, locus YOR184W, strain ser1, stronger effect = lower value 1.03 | S. cerevisiae deletion strains, locus YOR231W, strain MKK1, stronger effect = lower value 0.968 | S. cerevisiae deletion strains, locus YOR265W, strain rbl2, stronger effect = lower value 1.01 | S. cerevisiae deletion strains, locus YOR270C, strain vph1, stronger effect = lower value 0.991 | S. cerevisiae deletion strains, locus YOR290C, strain snf2, stronger effect = lower value 0.968 | S. cerevisiae deletion strains, locus YOR316C, strain cot1, stronger effect = lower value 0.988 | S. cerevisiae deletion strains, locus YPL051W, strain arl3, stronger effect = lower value 1.04 | S. cerevisiae deletion strains, locus YPL055C, strain LGE1, stronger effect = lower value 0.95 and 0.989 | S. cerevisiae deletion strains, locus YPL078C, strain atp4, stronger effect = lower value 1.01 | S. cerevisiae deletion strains, locus YPL106C, strain sse1, stronger effect = lower value 1.01 | S. cerevisiae deletion strains, locus YPL240C, strain hsp82, stronger effect = lower value 1.01 | S. cerevisiae deletion strains, locus YPL241C, strain CIN2, stronger effect = lower value 0.988 and 0.994 | S. cerevisiae deletion strains, locus YPL256C, strain CLN2, stronger effect = lower value 0.979 | S. cerevisiae deletion strains, locus YPR119W, strain clb2, stronger effect = lower value 1 | S. cerevisiae deletion strains, locus YPR141C, strain kar3, stronger effect = lower value 0.975 | S. cerevisiae deletion strains, locus YPR163C, strain tif3, stronger effect = lower value 1 | S. cerevisiae deletion strains, locus YPR167C, strain met16, stronger effect = lower value 0.988 | S. cerevisiae deletion strains, strain wtn01, stronger effect = lower value 0.983 | S. cerevisiae strains, strain wild type, stronger effect = lower value 0.998
